# Compound activity as filed in PubChem.
# DAX1 inh-1: inhibitors of human orphan nuclear receptor DAX1 (NR0B1); inhibition, % at 6.75 µM; HEK293 Gal4-DAX1 luciferase reporter, luminescence; AID 504766; 340,000 compounds, 0.99% hits;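 active = inhibition above the mean over all tested compounds plus 3 SD, cut at about 4.2% in these data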;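 also: 0% = DAX1-transfected cells with DMSO and 100% = empty-vector control cells with DMSO; inhibition shows as a rise in luminescence from relieved DAX1 repression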
# Target sequence (P51843 207-470 limits assumed): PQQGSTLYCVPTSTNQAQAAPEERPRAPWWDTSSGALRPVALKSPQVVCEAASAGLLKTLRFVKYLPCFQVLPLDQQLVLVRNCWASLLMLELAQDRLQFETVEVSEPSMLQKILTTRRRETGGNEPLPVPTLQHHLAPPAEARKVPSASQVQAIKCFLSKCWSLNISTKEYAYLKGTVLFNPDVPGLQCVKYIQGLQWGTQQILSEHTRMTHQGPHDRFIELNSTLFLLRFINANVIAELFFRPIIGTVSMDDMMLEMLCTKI
# hgDAF-12 ag: agonists of H. glycines DAF-12 nuclear receptor; 370,000 compounds, 1.8% hits; HEK293 GAL4-hgDAF12 UAS-luciferase reporter, agonist luminescence; normalized to butyrate control; AID 687014; activation, % at 6.8 µM;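 active = activation above a cutoff set at the mean of all screened compounds plus 3 SD, cut at about 10% in these data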;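 also: 0% = DMSO wells and 100% = sodium butyrate wells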
# hcDAF-12 act: activates DAF-12 receptor from parasite H. contortus; HEK293 hcDAF-12 lit1-tk-luc reporter, luminescence; 0% DMSO, 100% Δ7-dafachronic acid; activation, % at 6.8 µM; 370,000 compounds, 1.4% hits; AID 652067;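 active = activation above the mean of all tested compounds plus 3 SD, cut at about 5.5% in these data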;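 also: 100% = response to 3 µM Δ7-dafachronic acid high control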
# ssDAF12 agonist: S. stercoralis DAF-12 activation, primary screen; activation, % at 6.8 µM; 370,000 compounds, 1% hits; AID 652126; HEK293 ssDAF-12/GRIP1 lit1-tk-luc reporter, luminescence; % of 3 µM dafachronic acid response;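 active = activation above the mean over all tested compounds plus 3 SD, cut at about 0.9% in these data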;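 also: 0% = DMSO-only wells and 100% = 3 µM delta7-dafachronic acid wells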
# DAX1 inh-2: DAX1 (NR0B1) inhibition, primary screen. HEK293T StAR-luciferase reporter, SF-1/DAX-1 repression relief. inhibition, % at 6.8 µM. 370,000 compounds, 1.1% hits. AID 652010;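 active = inhibition above the mean over all tested compounds plus 3 SD, cut at about 3.6% in these data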;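 also: 0% = DAX-1 cells with DMSO and 100% = cells lacking DAX-1 with DMSO; higher inhibition means more luminescence from relief of DAX-1 repression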
# SMARCA2 activ: activators of SMARCA2 function; 370,000 compounds, 1% hits; activation, % at 9.1 µM; AID 652017; MG213 cells, MMTV-luciferase reporter, dexamethasone, overnight; in the data active = activation above about 7.8%;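 also: 0% = vehicle wells and 100% = reference activator wells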
# The depositor's hits bear a star; / = not tested or not shown. Sampled rows, rich in hits. Any-hit rate of the full collection: about 4.8%.
SMILES,DAX1 inh-1,hgDAF-12 ag,hcDAF-12 act,ssDAF12 agonist,DAX1 inh-2,SMARCA2 activ
CCC(C)(C)NC(=O)C1CCN(c2nc(OC)nc(OC)n2)CC1,6.1*,-3.4,-1.3,-0.8,-0.4,-1.2
CN(C)c1ccc(-c2nc3ccccc3n2C)cc1,-2.9,7.3,5.5,0.3,4.0*,0.5
C#CCSc1nc(-c2cccs2)ccc1C#N,-0.3,-1.5,-1.3,-1.4,-0.5,-0.8
O=C1C(=O)N(c2ccccc2)C(c2ccccc2[N+](=O)[O-])/C1=C(\O)c1ccccc1 (stereo not drawn),-0.2,4.2,5.4,1.6*,-0.8,-0.1
COc1cccc(-c2nc(-c3ccc4c(c3)NC(=O)CO4)cs2)c1,3.6,10.8*,0.7,-0.9,0.2,0.5
COC(=O)[C@]1(C#N)CC(=O)N(Cc2ccc(Cl)cc2)[C@@H]1c1ccc(OC)cc1,/,1.7,-0.8,-1.4,1.2,-3.8
Cc1ccc(C(=O)NC(=S)N(C)C2CCCCC2)cc1,0.1,10.5*,4.0,0.3,3.2,1.3
COc1cc(C(=O)N/C(=C\c2cn(C)c3ccccc23)C(=O)NCCCO)cc(OC)c1OC,4.7*,-1.6,-1.2,-1.6,-0.5,-1.6
NC(=O)CSc1nnc(-c2ccccn2)n1Cc1ccco1,2.4,0.8,0.8,-1.2,0.1,-1.3
CCCc1cc(=O)oc2cc(OC(C)C(=O)NCCCn3ccnc3)ccc12 (stereo not drawn),-0.4,2.2,-2.4,-1.4,-1.1,7.9*
CC(C)c1ccc(C(O)Cc2nc3ccccc3n2C)cc1 (stereo not drawn),4.6*,-4.5,-1.0,-1.5,0.0,-2.8
COC(=O)c1cc(S(=O)(=O)NCc2cccc(OC)c2)cn1C,5.3*,1.6,0.5,-1.3,0.2,-1.4
COc1ccc(-n2c(COc3ccc(Cl)cc3)nnc2SCC(=O)c2ccc(-c3ccccc3)cc2)cc1,/,3.1,-0.1,-1.4,-0.9,-6.0
CCCCn1nnnc1NCc1ccc(C)cc1,1.2,0.2,-0.5,-0.5,0.7,2.4
Cc1ccc(C(=O)Nc2nnc(-c3ccc(C(C)(C)C)cc3)s2)cc1,0.2,1.5,0.5,-1.0,-0.2,2.6
CCCC1CCC2(CCCN2CCOC(=O)Nc2ccccc2C)CC1 (stereo not drawn),/,0.7,-0.9,-0.6,/,/
Nc1ccc(C(=O)OCCc2ccccc2)cc1,5.1*,12.8*,1.9,0.0,1.0,4.7
c1ccc(-c2nnc(-c3ccccn3)nn2)nc1,3.2,12.6*,3.5,0.3,3.5,7.3
COc1ccccc1NC(=O)c1cc(=O)[nH]c2ccccc12,-0.2,0.3,4.3,0.5,0.4,-1.9
COc1ccc(NC(=O)c2cc(-c3ccc(F)cc3C)n[nH]2)cc1OC,/,-3.9,-3.2,-1.3,1.7,-2.9
COc1ccc(CCC(=O)Nc2sccc2C#N)cc1,/,12.1*,2.1,-0.3,3.4,3.5
CCOC(=O)Cn1cc(CN2C(C(=O)OC)CN(Cc3ccc(F)cc3)CCS2(=O)=O)nn1 (stereo not drawn),/,-0.3,-0.3,-1.6,-0.2,1.7
CC1(C)CC(=O)C2=C(C1)OC(N)=C(C#N)[C@@H]2c1ccccc1[N+](=O)[O-],0.3,4.1,1.9,1.5*,-0.3,-4.8
O=C(CNS(=O)(=O)c1c(Cl)cccc1Cl)N1CCCCCC1,3.0,6.8,2.3,1.0*,1.0,3.0
Cc1nc(NC(=O)CN2CCOCC2)sc1-c1ccccc1,1.1,7.9,0.1,-0.6,-0.1,3.4
SMILES,DAX1 inh-1,hgDAF-12 ag,hcDAF-12 act,ssDAF12 agonist,DAX1 inh-2,SMARCA2 activ
Cc1cc(NC(=O)COc2ccccc2C(N)=O)no1,4.8*,7.4,0.6,-0.4,3.0,5.0
c1ccc2c(c1)-c1nc3ccccc3cc1C2N1CCCCC1 (stereo not drawn),2.5,9.8,3.5,1.4*,4.2*,4.8
CC(=O)N1CCN=C1SCc1ccccc1Cl,5.0*,0.1,-1.5,-1.4,0.1,1.8
Cc1ccccc1OCCOc1cccc(/C=N/NC(=O)Cc2nnc(N)s2)c1,-1.3,12.3*,1.7,-0.8,-0.9,5.0
CCC(c1nnc(SCc2nc3ccccc3s2)n1Cc1ccccc1)N(C)C (stereo not drawn),0.0,1.8,5.7*,0.4,1.6,-0.4
O=C(CSc1cccc[n+]1[O-])Nc1ccccc1C(F)(F)F,2.3,3.1,1.1,-1.4,-0.4,-1.9
CCOC(=O)C1(C(=O)OCC)N=C(c2ccccc2)C=C1c1ccccc1,/,-2.5,0.8,-0.6,-0.8,-5.2
CCC1CCc2sc(C(=O)Nc3cc(S(=O)(=O)N4CCOCC4)ccc3OC)cc2C1 (stereo not drawn),/,1.8,-0.3,-1.0,/,/
CCOC(=O)C1CCN(C(=O)c2ccc(OC)cc2OC)CC1,0.6,-2.1,-0.9,-1.5,0.1,-1.1
O=C(NC1CCCC1)c1ccc2nc[nH]c2c1,1.6,-1.6,-0.8,-0.7,0.1,1.1
CC(C)n1nnnc1C1(C)CN(S(C)(=O)=O)CC(=O)N1Cc1cccc(C(F)(F)F)c1 (stereo not drawn),/,0.1,0.5,-0.5,-0.9,-2.0
COC(=O)[C@H]1C[C@@]2(C)c3ccccc3N(C(=O)OC(C)(C)C)[C@H]2N1C(=O)OC(C)(C)C,/,0.4,-0.9,-0.3,-0.8,1.6
COc1ccc(C(=O)/C=C/c2ccc(OC)cc2OC)c(O)c1,3.1,3.3,-0.7,-1.2,1.1,2.7
O=C(C1CC1)N1N=C(c2ccc(F)cc2)CC1(O)C(F)(F)F (stereo not drawn),0.7,-1.2,-1.6,-0.9,0.0,-0.1
Cc1cc(NS(=O)(=O)c2ccc(NC(=O)c3oc4ccccc4c3C)cc2)no1,2.6,1.1,4.3,0.9*,1.4,-1.8
O=C(Cc1ccccc1)Nc1nc2ccccc2[nH]1,-1.5,5.2,-0.7,-1.3,1.4,1.2
O=C(NCc1ccco1)/C(=C\C=C\c1ccccc1)NC(=O)c1ccco1,7.4*,-2.7,-0.8,-0.7,-0.3,-3.0
C(=N\N1CCN(c2ccccn2)CC1)/c1ccccn1,1.7,6.0,2.7,1.1*,1.6,-0.9
COC(=O)C1CN(Cc2ccccc2)CCS(=O)(=O)N1Cc1cn(Cc2ccc(C)cc2)nn1 (stereo not drawn),/,0.4,-3.1,-2.0,-1.2,-1.7
COc1ccccc1C=NNC(=O)CSc1nc2ccccc2n1Cc1ccc(Cl)cc1,/,-1.3,0.9,-1.5,0.2,-3.2
COc1ccc(N2CCN(C(=O)c3ccc(-c4ccccc4)cc3)CC2)cc1,0.1,-1.3,-2.0,-1.6,-0.3,-3.3
